Data on 32 compounds can be found in ChEMBL document CHEMBL1157539, “Thousands of chemical starting points for antimalarial lead identification” (Nature, 2010).

Format in all cases: functional
Test [1] concerns Plasmodium falciparum. As to the kind of experiment: GSK_TCMDC: Inhibition of Plasmodium falciparum 3D7 in whole red blood cells, using parasite LDH activity as an index of growth. Test compounds present at 2uM.
Test [2] has as its system Plasmodium falciparum. Put plainly: GSK_TCMDC: Inhibition of Plasmodium falciparum Dd2 in whole red blood cells, using parasite LDH activity as an index of growth. Test compounds present at 2uM.
In a further test the test system is HepG2. As to the kind of experiment: GSK_TCMDC: Percent inhibition of human HepG2 cell line. Test compounds present at 10uM.

Structures are written as SMILES. Residues, ends and D or L forms follow the SMILES beside them. *: point of attachment. Octanoyl = CCCCCCCC(=O)*

As to `Cc1nc2c(c(O)c1Cl)-c1ccc(Oc3cccc(C(F)(F)F)c3)cc1C2=O`, the results for the Inhibition in the test on Plasmodium falciparum [1], with Plasmodium falciparum [2] and with HepG2 were 98%, 97% and 25%, respectively.
Consider `COc1ccc2nc(C)cc(N/N=C/c3ccc([N+](=O)[O-])cc3)c2c1`, for which the Inhibition – broadly, the drop in the measured response relative to a control, in per cent – is 100% in the test on Plasmodium falciparum [1], 70% in the test with Plasmodium falciparum [2] and 0% with HepG2.
In the same order, the values of `Cc1ccc2cc(NC(=O)CCCCCCCON3C(N)=NC(N)=NC34CCCCC4)ccc2n1.O=C(O)C(F)(F)F` are 98%, 86% and 6%.
On the same counts, the results for `COc1ccc2nccc([C@@H](O)CN3CCC(NC(=O)C(c4cc5ccccc5o4)N4CCC(Cc5ccccc5)CC4)CC3)c2c1` (stereo partly specified) are 100%, 82% and 11%.
As for `O=C(Nc1cccc(-c2cccc(-c3nc4cc(F)ccc4[nH]3)c2)c1)c1ccncc1`, the results for the Inhibition in the test with Plasmodium falciparum [1], in the test with Plasmodium falciparum [2] and in the test on HepG2 were 92%, 24% and 28%, respectively.
For `CCCCCCCC(=O)N[C@@H](Cc1ccccc1)C(=O)N[C@H](C(=O)O)C(C)C` (Octanoyl-Phe-Val-OH), the Inhibition in the test with Plasmodium falciparum [1] is 89%; in the test with Plasmodium falciparum [2] it was 0%; in the test with HepG2, 0%.
In the case of `COc1ccc2ncc(C#N)c(CCN3C[C@H](CNCc4ccccc4)[C@H](O)C3)c2n1.Cl`, the Inhibition was 91% in the test with Plasmodium falciparum [1], 24% in the test on Plasmodium falciparum [2] and 3% in the test on HepG2.
In the same order, the values of `CCOC(=O)C(CO)NC(=O)c1ccc([N+](=O)[O-])o1` (stereo unspecified) are 96%, 2% and 0%.
In the same order, the values of `Cc1cc(C)cc(OCC(O)CN(Cc2cc(Cl)cc(Cl)c2)C(=O)Nc2ccc([N+](=O)[O-])cc2)c1` (stereo unspecified) are 95%, 38% and 0%.
With `CN(c1ccc2c(c1)nc(Nc1ccc(Cl)cc1)n2C)c1ccnc(Nc2ccc(CS(C)(=O)=O)cc2)n1.Cl`, the Inhibition is 97% in the test on Plasmodium falciparum [1], 52% with Plasmodium falciparum [2] and 91% in the test on HepG2.
`CC(C)(CNC(=O)[C@@H]1CCCN(CCOc2ccc(Cl)cc2)C1)c1nc(-c2ccc(Cl)c(O)c2)c(-c2ccncc2)[nH]1.Cl`: the values for the Inhibition with Plasmodium falciparum [1], in the test on Plasmodium falciparum [2] and in the test on HepG2 were 92%, 57% and 58%, respectively.
For the compound `O=C(NCCCCCN1CCC(c2c[nH]c3ccccc23)CC1)Nc1cccc(I)c1`, the Inhibition amounted to 99% with Plasmodium falciparum [1], 11% with Plasmodium falciparum [2] and 70% with HepG2.
With `Cc1cccc2nc(-c3cccc(-c4cccc(CN5CCN(c6ccc(C#N)cn6)CC5)c4)c3)[nH]c12.O=C(O)C(F)(F)F`, the Inhibition came out at 94% in the test with Plasmodium falciparum [1], 34% in the test with Plasmodium falciparum [2] and 11% with HepG2.
`CCc1ccc(S(=O)(=O)Nc2cccc(CCN3CCC(N4CCCCC4)CC3)c2)cc1`: the Inhibition turned out to be 100% in the test with Plasmodium falciparum [1], 20% in the test with Plasmodium falciparum [2] and 21% in the test with HepG2.
In the same order, the values of `c1cncc(Oc2ccc(Nc3ccnc4cc(-c5cccc(CN6CCOCC6)c5)ccc34)cc2)c1` are 100%, 100% and 14%.
In the case of `CN1CCN(Cc2cccc(-c3ccc4c(Nc5cc(O)c(Cl)cc5F)ccnc4c3)c2)CC1`, the Inhibition in the test with Plasmodium falciparum [1] turned out to be 100%; in the test with Plasmodium falciparum [2], 100%; in the test on HepG2 it was 0%.
`O=C(NCC1CCC(C(=O)O)CC1)c1ccc(/C=C/C(=O)N2CCc3ccccc3C2c2ccc3c(c2)OCO3)cc1` (stereo unspecified): the figures for the Inhibition in the test with Plasmodium falciparum [1], in the test on Plasmodium falciparum [2] and in the test on HepG2 were 91%, 17% and 66%, respectively.
Regarding `CCCN(Cc1nnc(-c2ccco2)o1)C(=O)C1CCN(c2ncc(C(F)(F)F)cc2Cl)CC1`, the Inhibition in the test on Plasmodium falciparum [1] is 98%; in the test with Plasmodium falciparum [2], 92%; in the test on HepG2 it was 19%.
`Br.CC1(C)NC(N)=NC(=N)N1OCc1cccs1`: the Inhibition in the test with Plasmodium falciparum [1] is 93%; in the test with Plasmodium falciparum [2] it was 0%; in the test on HepG2, 60%.
On the same counts, the results for `CN(C)c1cccc2c1nc(-c1ccc3c(c1)CCO3)n2CCNCc1ccccc1.O=C(O)C(F)(F)F` are 99%, 85% and 6%.
As for `Cc1cc(Nc2ccc(Cl)c(Cl)c2)n2nc(C)nc2n1`, the results for the Inhibition in the test with Plasmodium falciparum [1], with Plasmodium falciparum [2] and with HepG2 were 97%, 97% and 6%, respectively.
With `COc1ccc(CNCCc2cccs2)cc1-c1ccc(S(=O)(=O)NCCN2CCCC2)s1.O=C(O)C(F)(F)F`, the Inhibition with Plasmodium falciparum [1] was 99%; with Plasmodium falciparum [2], 21%; with HepG2, 41%.
With `OC(CNc1ccnc(Nc2cccc(Cl)c2)n1)c1ccc(C(F)(F)F)cc1` (stereo unspecified), the Inhibition in the test on Plasmodium falciparum [1] was 100%; with Plasmodium falciparum [2], 61%; in the test with HepG2 it was 13%.
On the same counts, the results for `Cl.NC1(C(=O)O)Cc2ccc(Cl)cc2C1` (stereo unspecified) are 93%, 1% and 0%.
On the same counts, the results for `C=CC[C@H](C[C@H](O)[C@H](Cc1ccccc1)NC(=O)c1ccc(-n2cccn2)cc1)C(=O)NC1CCCCC1` are 96%, 0% and 1%.
In the case of `CN(C)CCCNCc1cn(S(=O)(=O)c2ccccc2Cl)c2ccccc12.Cl`, the values for the Inhibition in the test on Plasmodium falciparum [1], with Plasmodium falciparum [2] and with HepG2 were 92%, 71% and 20%, respectively.
For `NC1CCCN(Cc2cccc(-c3ccc(-c4nc5cc(C(F)(F)F)ccc5[nH]4)cc3)c2)C1.O=C(O)C(F)(F)F` (stereo unspecified), the Inhibition in the test with Plasmodium falciparum [1] worked out at 99%; in the test with Plasmodium falciparum [2] it was 96%; in the test on HepG2, 47%.
In the same order, the values of `COc1cc2c(cc1N(C(C)C)S(=O)(=O)c1sc3ccc(Cl)cc3c1C)CCNCC2.Cl` are 91%, 70% and 98%.
On the same counts, the results for `O=C(NC1CC1)c1ccc(N2CCC(c3ccccc3)CC2)nc1.O=C(O)C(F)(F)F` are 93%, 92% and 16%.
In the same order, the values of `c1ccc(CSC2=NNC(c3ccccn3)S2)cc1` (stereo unspecified) are 80%, 65% and 6%.
For the compound `COc1ccc(C(=O)COc2cccc(/C=C/C(=O)O)c2)cc1OC`, the values for the Inhibition in the test with Plasmodium falciparum [1], in the test with Plasmodium falciparum [2] and in the test with HepG2 were 84%, 28% and 44%, respectively.
On the same counts, the results for `CCCC(=O)Nc1ccc(OCCCN(Cc2ccccc2F)c2ccc(C#N)c(C(F)(F)F)c2)cc1` are 89%, 93% and 7%.
